The results in this text go back to PubChem BioAssay (NCATS).

Results filed as inconclusive are left out. Values without a mark were called inactive. Activity calls are given as the source filed them. Calls come from the whole dose curve; as a rule, active = well fitted inhibition curve with a large enough effect; inconclusive = small, poorly fitted or top-dose-only effect; inactive = flat fitted curve, though single readings scatter.
% is set by controls: 0 for no effect and ±100 for the full control effect; potency is the fitted concentration of half-maximal effect.

The experiment relates to HEK293. As to the kind of experiment: Cytotoxic Profiling of Annotated Libraries Using Quantitative High-Throughput Screening (AID 1296008). Note: nearly all actives have a fitted effect of over 60% in size. The settings on record: Five cell lines viability, CellTiter-Glo ATP luminescence, 48-72 h; max response: hits give low values. In short, it runs like this: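 Cytotoxicity was measured as CellTiter-Glo ATP luminescence, read after 10 min at room temperature. Compound treatment of the cells lasted 48 or 72 hr at 37 degrees Celsius in a qHTS format.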
Take `Cc1cc2c(F)c(Oc3ncnn4cc(OCC(C)O)c(C)c34)ccc2[nH]1` (centres undefined): the Potency was 5.8 µM (active).

Consider `CC(C)C(C(=O)N(C)C(C)C(N)=O)N(C)C(=O)C1CCCN1C(=O)/C=C/C=C/C(O)C(C)O` (centres undefined), for which the max response was 4.88%.

In the case of `O=C1NC(Cc2ccccc2)C(=O)N2CCCC12` (centres undefined), the max response was -1.73%.

As for `O=C(CCc1nnc2n(Cc3ccc(Cl)cc3)c(=O)c3ccccc3n12)NCCC1=CCCCC1`, the max response was -12.9%.

For the molecule `CCCC1(c2ccccc2)NC(=O)N(CC(=O)N(C)Cc2c(F)cccc2Cl)C1=O` (centres undefined), the max response is -6.56%.

As to `C[C@@H]1CC[C@]2(C(=O)OC3OC(CO)C(O)C(O)C3O)CC[C@]3(C)C(=CCC4[C@@]5(C)CC[C@H](O)[C@](C)(C(=O)O)C5CC[C@]43C)C2[C@]1(C)O` (some centres undefined), the max response was -6.18%.

As to `C=C(C(=O)O)C1CCC2(C)CCC(O)C(C)(O)C2C1` (centres undefined), the max response is -0.305%.

As to `CNS(=O)(=O)c1ccccc1Nc1nc(Nc2ccc(N3CCN(C)CC3)cc2OC)ncc1Cl`, the Potency was 1.3 µM (active).

With `COC(=O)c1ccc(OC(CO)C(O)c2ccc(O)c(OC)c2)c(OC)c1` (centres undefined), the max response was 1.51%.

`CC1CCC2(C(=O)O)CCC3(C)C(=CCC4C5(C)CCC(O)C(C)(CO)C5CCC43C)C2C1(C)O` (centres undefined): the max response was -24.2%.

Take `CC1CCN(C(=O)CC#N)CC1N(C)c1ncnc2[nH]ccc12` (centres undefined): the molecule was called inactive.

With `C[C@@H]1O[C@@H](O[C@H]2[C@H](O)[C@@H](O[C@@H]3O[C@H](CO)[C@@H](O)[C@H](O[C@@H]4O[C@H](CO)[C@@H](O)[C@H](O)[C@H]4O)[C@H]3O)[C@H](O[C@H]3CC[C@@]4(C)C(=CC[C@@H]5C4CC[C@@]4(C)C5C[C@@H]5OC6(CC[C@@](C)(CO[C@@H]7O[C@H](CO)[C@@H](O)[C@H](O)[C@H]7O)O6)[C@@H](C)[C@@H]54)C3)O[C@@H]2CO)[C@H](O)[C@H](O)[C@H]1OC1OC(CO)C(O)C(O)C1O` (some centres undefined), the max response was -4.6%.

Consider `CC(=O)NCC(=O)N1C2CCC1c1cc(Nc3ncc(C(F)(F)F)c(NC4CCC4)n3)ccc12` (centres undefined), for which the Potency was 2.59 µM (active).

`CC(NC(=O)CCc1nc2ccccc2c(=O)[nH]1)c1ccccc1` (centres undefined): the max response was -0.47%.

Regarding `C[C@@H]1O[C@@H](O[C@H]2[C@H](O[C@H]3[C@H](O[C@H]4CC[C@@]5(C)C(CC[C@]6(C)C5CC=C5[C@@H]7CC(C)(C)C[C@@H](O)[C@]7(C)CC[C@]56C)[C@@]4(C)CO)O[C@H](C(=O)O)[C@@H](O)[C@@H]3O)OC[C@H](O)[C@@H]2O)[C@H](O)[C@H](O)[C@H]1O` (some centres undefined), the max response is -4.78%.

For `COc1cc(C2Oc3c(OC)cc(CCCO)cc3C2CO)ccc1O[C@H]1O[C@H](C)[C@@H](O)[C@H](O)[C@@H]1O` (some centres undefined), the max response is -0.663%.

With `COC(=O)/C=C/C12COC(C)(C)C1C(O)C(OC(C)=O)C1(C)C2CCC2(C)C(c3ccoc3)OC(=O)C3OC321` (centres undefined), the max response was -22.6%.

Consider `Cn1cc(-c2ccc3nnc(Sc4ccc5nn(C)cc5c4)n3n2)cn1`, for which the call was inactive.

Turning to `COC(=O)C1=CO[C@@H](O[C@@H]2O[C@H](CO[C@@H]3O[C@H](COC(=O)/C=C/c4cc(OC)c(O)c(OC)c4)[C@@H](O)[C@H](O)[C@H]3O)[C@@H](O)[C@H](O)[C@H]2O)[C@@H]2C(CO)=CC[C@H]12`, the max response is 0.174%.

In the case of `CC1=C(/C=C/C(C)=C\C=C\C(C)=C/C(=O)O)C(C)(C)CCC1`, the max response was 0.159%.

As to `Cc1nc2sc(C(=O)NCc3ccncc3)c(N)c2c(C)c1Cl`, the max response is -2.15%.

As to `CCn1c(=O)c(-c2ccn[nH]2)cc2c(C)nc(N)nc21`, the Potency was 4.61 µM (active).

For `NC(=O)C(CCC(F)(F)F)N(Cc1ccc(-c2ncon2)cc1F)S(=O)(=O)c1ccc(Cl)cc1` (centres undefined), the max response was -83.5%.

Take `CN1CCc2nc(C(=O)N[C@@H]3C[C@@H](C(=O)N(C)C)CC[C@@H]3NC(=O)C(=O)Nc3ccc(Cl)cn3)sc2C1`: the max response is -78.6%.

As to `C=CCC1=C[C@]2(OC)[C@H](C)[C@@H](c3ccc(O)c(OC)c3)O[C@]2(OC)CC1=O`, the max response was 0.3%.

On to `CC1(C)[C@@H](O)CC[C@]2(C)[C@H]3CC=C4[C@@H]5C[C@](C)(C(=O)O)CC[C@]5(C)CC[C@@]4(C)[C@]3(C)CC[C@@H]12`, for which the max response is 2.45%.

`CC1=CCC2C(C)(C)CCC[C@]2(C)[C@@]12CC[C@](C)(CC(=O)O)O2` (some centres undefined): the max response was -11.7%.

For the molecule `CC(O)CCC1C(CO[C@@H]2O[C@H](CO)[C@@H](O)[C@H](O)[C@H]2O)CC(O)CC1(C)C` (some centres undefined), the max response is 1.92%.

Take `Nc1nccn2c(C3CCC(C(=O)O)CC3)nc(-c3cc4cccc(Cl)c4[nH]3)c12` (centres undefined): the Potency is 5.17 µM (active).

For `C=C1CC2C(C)(CCC(=O)O)C(C(C)(C)O)CCC2(C)C2C(=O)OC(C)(C(=O)OC)C(=O)C12C` (centres undefined), the max response was 3.75%.

In the case of `CCCN1CCC(c2cccc(S(C)(=O)=O)c2)CC1`, the max response is -1.41%.

`C[C@@H]1CC[C@]2(C(=O)O)CC[C@]3(C)C(=CCC4[C@@]5(C)C[C@@H](O)[C@H](O)[C@@](C)(CO)C5CC[C@]43C)C2[C@]1(C)O` (some centres undefined): the max response was -12.2%.

On to `CCNC(=O)Nc1ncc(-c2cc(-c3c(C)cc(OC)cc3C)nc(-c3cnccn3)n2)s1`, for which the outcome was inactive.

Consider `Cc1ccc(-c2c(C(=O)CF)n(CCCO)c3ncnc(N)c23)cc1`, for which the molecule was classed as inactive.

With `CC1CC[C@]2(C(=O)O)CC[C@]3(C(=O)O)C(=CCC4[C@@]5(C)CC[C@H](OC6OC(C)C(O)C(OC7OC(CO)C(O)C(O)C7O)C6O)C(C)(C)C5CC[C@]43C)C2C1C` (some centres undefined), the max response is -0.0822%.

Take `CC(C)(C)Nc1nc(Nc2ccc(C(N)=O)cc2)cc(N)c1C#N`: the Potency was 1.64 µM (active).

As for `C[C@@H]1C[C@@H]([C@@H](O)C(C)(C)O)O[C@H]2C[C@@]3(C)C(=C12)C[C@H](O)[C@H]1[C@@]2(C)CCC(=O)C(C)(C)C2CC[C@@]13C` (some centres undefined), the max response is 3.48%.

With `NCCCNc1ccc(Nc2nccc(Nc3cc(C4CC4)[nH]n3)n2)cc1`, the Potency was 1.03 µM (active).

Turning to `CC1(c2nc3c(C(N)=O)cccc3[nH]2)CCCN1` (centres undefined), the max response is -22.9%.
